ChEMBL document CHEMBL2218924, “A broad activity screen in support of a chemogenomic map for kinase signalling research and drug discovery” (Biochem J, 2013)

What follows are compounds tested against Fibroblast growth factor receptor 4 (Homo sapiens) (UniProt P22455). Details: at 10 µM.
Sequence of Fibroblast growth factor receptor 4 (Homo sapiens) (P22455 22-802 limits assumed): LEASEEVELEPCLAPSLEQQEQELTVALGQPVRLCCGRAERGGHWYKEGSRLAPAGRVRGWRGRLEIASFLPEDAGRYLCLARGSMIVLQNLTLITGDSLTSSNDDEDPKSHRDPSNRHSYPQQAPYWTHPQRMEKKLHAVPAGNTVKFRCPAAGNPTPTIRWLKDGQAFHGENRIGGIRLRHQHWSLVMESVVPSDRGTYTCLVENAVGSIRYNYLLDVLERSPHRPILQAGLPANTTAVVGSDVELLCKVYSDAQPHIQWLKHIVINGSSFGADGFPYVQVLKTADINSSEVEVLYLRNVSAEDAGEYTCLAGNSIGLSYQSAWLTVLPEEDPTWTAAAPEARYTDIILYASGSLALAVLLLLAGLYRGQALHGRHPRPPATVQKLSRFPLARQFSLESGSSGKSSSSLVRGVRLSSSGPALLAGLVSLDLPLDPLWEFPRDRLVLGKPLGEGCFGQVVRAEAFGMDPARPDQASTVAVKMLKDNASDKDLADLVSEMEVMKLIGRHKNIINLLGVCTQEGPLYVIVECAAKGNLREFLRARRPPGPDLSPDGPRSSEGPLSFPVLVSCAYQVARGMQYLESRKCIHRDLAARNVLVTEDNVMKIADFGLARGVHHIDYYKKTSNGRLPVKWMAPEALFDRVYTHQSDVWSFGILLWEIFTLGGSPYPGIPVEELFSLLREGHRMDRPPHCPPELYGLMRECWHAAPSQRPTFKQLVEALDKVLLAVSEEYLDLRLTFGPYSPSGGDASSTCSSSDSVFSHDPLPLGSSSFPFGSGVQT
`O=c1cc(N2CCOCC2)oc2c(-c3ccccc3)cccc12` gave a residual activity of 70%. Compound `CSc1nc(-c2ccc(F)cc2)c(-c2ccnc(NC(C)c3ccccc3)c2)[nH]1` (configuration not stated) has a residual activity of 78%. `O=C(O)/C=C/c1cc(Br)c(Br)c(Br)c1Br` gave a residual activity of 96%. Compound `O=C(NC(NC(=S)Nc1ccc(F)c([N+](=O)[O-])c1)C(Cl)(Cl)Cl)C(c1ccccc1)c1ccccc1` (configuration not stated) has a residual activity of 83%. `COc1cc2c(cc1OC)-c1n[nH]c(Nc3cccc(F)c3)c1C2` showed a residual activity of 101%. In the case of `CCCC(=O)Oc1ccc2[nH]c(C(=O)c3cc4ccccc4[nH]3)cc2c1`, the residual activity is reported as 86%. `O=C1Cc2c([nH]c3ccc([N+](=O)[O-])cc23)-c2ccccc2N1` showed a residual activity of 102%. Work on `N#C/C(=C1/Nc2ccccc2S1)c1ccnc(NCCc2cccnc2)n1` yielded a residual activity of 67%. `COc1cc2nccc(Oc3ccc(NC(=O)Nc4cc(C)on4)c(Cl)c3)c2cc1OC` was tested, and the residual activity was 31%. Compound `Nc1nc(Nc2ccc(S(N)(=O)=O)cc2)nn1C(=O)c1c(F)cccc1F` has a residual activity of 66%. In the case of `NC(=O)c1ccc(-c2nc(-c3ccc4c(c3)OCCO4)c(-c3ccccn3)[nH]2)cc1`, the residual activity is reported as 95%. `CC(C)[C@H](CO)Nc1nc(Nc2cc(N)cc(Cl)c2)c2ncn(C(C)C)c2n1` showed a residual activity of 88%.

Each compound was assayed against Tyrosine-protein kinase Fer (Homo sapiens) (UniProt P16591). Details: at 1 µM.
Sequence of Tyrosine-protein kinase Fer (Homo sapiens) (P16591 whole entry, looked up): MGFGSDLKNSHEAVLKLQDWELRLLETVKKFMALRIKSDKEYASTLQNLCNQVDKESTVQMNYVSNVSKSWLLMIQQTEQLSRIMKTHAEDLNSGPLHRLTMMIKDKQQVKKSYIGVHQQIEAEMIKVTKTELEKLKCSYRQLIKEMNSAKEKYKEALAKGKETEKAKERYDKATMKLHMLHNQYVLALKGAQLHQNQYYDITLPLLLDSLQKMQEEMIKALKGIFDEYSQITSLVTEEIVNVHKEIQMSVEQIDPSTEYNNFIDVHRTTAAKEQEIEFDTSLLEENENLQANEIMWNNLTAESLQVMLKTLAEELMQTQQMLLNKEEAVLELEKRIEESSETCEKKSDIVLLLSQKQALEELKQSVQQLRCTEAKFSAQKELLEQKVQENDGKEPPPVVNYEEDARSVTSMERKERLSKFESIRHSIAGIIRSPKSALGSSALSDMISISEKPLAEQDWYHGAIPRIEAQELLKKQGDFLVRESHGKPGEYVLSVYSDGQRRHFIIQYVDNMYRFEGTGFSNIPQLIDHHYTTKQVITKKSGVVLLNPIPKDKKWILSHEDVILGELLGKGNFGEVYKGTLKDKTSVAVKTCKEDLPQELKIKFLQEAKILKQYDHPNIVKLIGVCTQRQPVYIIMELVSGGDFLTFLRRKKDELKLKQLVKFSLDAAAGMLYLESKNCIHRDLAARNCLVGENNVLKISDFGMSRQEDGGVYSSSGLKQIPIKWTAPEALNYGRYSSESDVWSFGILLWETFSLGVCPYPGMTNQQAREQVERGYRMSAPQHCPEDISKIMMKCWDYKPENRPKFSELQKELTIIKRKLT
`Nc1n[nH]c2nc3ccccc3nc12` showed a residual activity of 90%. Work on `O=c1cc(N2CCOCC2)oc2c(-c3ccccc3)cccc12` yielded a residual activity of 101%. In the case of `CC(C)(C)c1nc2c3ccc(F)cc3c3c(=O)[nH]ccc3c2[nH]1`, the residual activity is reported as 67%. Work on `O=C(O)/C=C/c1cc(Br)c(Br)c(Br)c1Br` yielded a residual activity of 97%. With `O=C(CCCc1ccc(-c2ccccc2F)cc1)Nc1ccc(O)cc1` the residual activity was 109%. In the case of `COc1cc2c(cc1OC)-c1n[nH]c(Nc3cccc(F)c3)c1C2`, the residual activity is reported as 100%. In the case of `COc1ccc2c(c1)c(C1=C(c3c[nH]c4ccccc34)C(=O)NC1=O)cn2CCCN(C)C`, the residual activity is reported as 102%. Work on `CCCC(=O)Oc1ccc2[nH]c(C(=O)c3cc4ccccc4[nH]3)cc2c1` yielded a residual activity of 107%. With `O=C1NC(=O)C(c2cn(CCCO)c3ncccc23)=C1c1cnccn1` the residual activity was 89%. `Nc1ncnc2[nH]nc(Nc3ccc(F)cc3)c12` gave a residual activity of 98%. `N#C/C(=C1/Nc2ccccc2S1)c1ccnc(NCCc2cccnc2)n1` was tested, and the residual activity was 89%. Work on `N#Cc1c(NC(=O)c2cccc3ccccc23)sc2c1CCCC2` yielded a residual activity of 89%. For `Nc1nc(Nc2ccc(S(N)(=O)=O)cc2)nn1C(=O)c1c(F)cccc1F`, the residual activity was 101%. Compound `COc1cc2ncnc(Nc3cccc(Cl)c3)c2cc1OC` has a residual activity of 113%. `CC(C)[C@H](CO)Nc1nc(Nc2cc(N)cc(Cl)c2)c2ncn(C(C)C)c2n1` gave a residual activity of 88%.
